Reference: PubChem BioAssay
Unmarked numbers belong to inactive results. The source made the active and inactive calls. Rule as the data show it, unless noted: active = inhibition above about 28%; inactive = the rest.

Legend:
[1] = target: Nuclear receptor coactivator 3 (Homo sapiens) (UniProt Q9Y6Q9); experiment: SRC3 coactivator transcriptional activity inhibitors, confirmation, cell-based, luminescence, quadruplicate (AID 588792;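 active = mean inhibition over 43.08%, the solvent-only control mean plus 3 SD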;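 also: 0% = DMSO treated cells and 100% = gossypol at 36 µM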); details: HEK293 GAL4-SRC3 luciferase reporter, at 3.6 µM, stronger effect = higher value
[2] = tested on: transactivating tegument protein VP16 (Human herpesvirus 1), Gal4-VP16 luciferase reporter; experiment: VP16 transactivation inhibitors, counter-screen for SRC3 inhibitor project, cell-based, luminescence, high throughput (AID 588794; in the data active = inhibition above about 30%); details: mammalian cells, VP16-driven luciferase reporter luminescence; at 3.6 µM; stronger effect = higher value
[3] = target: Nuclear receptor coactivator 1 (Homo sapiens) (UniProt Q15788); experiment: SRC1 coactivator transcriptional activity inhibitors, confirmation, cell-based, luminescence, quadruplicate (AID 588820;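 active = mean inhibition above 46.68%, the untreated control wells mean plus 3 SD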;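 also: 0% = DMSO wells and 100% = gossypol 36 µM treated wells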); details: HEK293 GAL4-SRC1 luciferase reporter, at 3.6 µM, stronger effect = higher value
[4] = VP16 transactivation inhibitors, counter-screen for SRC1 inhibitor project, cell-based, luminescence, high throughput (AID 588824; in the data active = inhibition above about 25%); details: cell-based VP16 transactivation luciferase luminescence; at 3.6 µM; stronger effect = higher value
[5] = StAR promoter reporter inhibitors, counter-screen for LRH-1 inverse agonist project, cell-based, luminescence, high throughput (AID 651611); details: StAR promoter luciferase reporter counterscreen, at 3.6 µM, stronger effect = higher value
[6] = target: Nuclear receptor subfamily 5 group A member 2 (Homo sapiens) (UniProt O00482); experiment: LRH-1 (NR5A2) inverse agonists, retest, confirmation, cell-based, luminescence (AID 651613; in the data active = inhibition above about 42%;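 also: HEK293T cells co-transfected with LRH-1 and StAR promoter luciferase reporter; 0% = vehicle wells and 100% = parental cells lacking receptor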); details: cell-based LRH-1 luciferase reporter, inverse agonism; at 3.6 µM; stronger effect = higher value
[7] = target: Steroidogenic factor 1 (Homo sapiens) (UniProt Q13285); experiment: SF1 (NR5A1) inverse agonists, counter-screen for LRH-1 inverse agonist project, cell-based, luminescence, high throughput (AID 651614; in the data active = inhibition above about 44%;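 also: cells cotransfected with StAR promoter reporter and SF1 expression vector; 0% = vehicle on cells with receptor and 100% = vehicle on cells lacking receptor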); details: cell-based SF1 luciferase reporter, at 3.6 µM, stronger effect = higher value
[8] = VP16 transactivation reporter inhibitors, counter-screen for LRH-1 inverse agonist project, cell-based, luminescence, high throughput (AID 651615; in the data active = inhibition above about 33%); details: Gal4-VP16 luciferase reporter cells, at 3.6 µM, stronger effect = higher value
[9] = tested on: transactivating tegument protein VP16 (Human herpesvirus 1); experiment: VP16 transactivation reporter inhibitors, counter-screen for SRC2 inhibitor project, cell-based, luminescence, single concentration (AID 652007; in the data active = inhibition above about 36%); details: cell-based VP16 transactivation luciferase reporter, at 8.9 µM, stronger effect = higher value
[10] = target: Nuclear receptor coactivator 2 (Homo sapiens) (UniProt Q15596); experiment: SRC2 coactivator transcriptional activity inhibitors, confirmation, cell-based, luminescence, HEK293, triplicate (AID 652008;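 active = mean inhibition above 46.5%, the solvent-only control mean plus 3 SD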;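 also: 0% = DMSO-treated cells and 100% = Gossypol at 36 µM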); details: HEK293 GAL4-SRC2 luciferase reporter, at 8.9 µM, stronger effect = higher value
Nuclear receptor coactivator 2 (Homo sapiens), sequence (Q15596 whole entry, looked up, the tested form may be a part): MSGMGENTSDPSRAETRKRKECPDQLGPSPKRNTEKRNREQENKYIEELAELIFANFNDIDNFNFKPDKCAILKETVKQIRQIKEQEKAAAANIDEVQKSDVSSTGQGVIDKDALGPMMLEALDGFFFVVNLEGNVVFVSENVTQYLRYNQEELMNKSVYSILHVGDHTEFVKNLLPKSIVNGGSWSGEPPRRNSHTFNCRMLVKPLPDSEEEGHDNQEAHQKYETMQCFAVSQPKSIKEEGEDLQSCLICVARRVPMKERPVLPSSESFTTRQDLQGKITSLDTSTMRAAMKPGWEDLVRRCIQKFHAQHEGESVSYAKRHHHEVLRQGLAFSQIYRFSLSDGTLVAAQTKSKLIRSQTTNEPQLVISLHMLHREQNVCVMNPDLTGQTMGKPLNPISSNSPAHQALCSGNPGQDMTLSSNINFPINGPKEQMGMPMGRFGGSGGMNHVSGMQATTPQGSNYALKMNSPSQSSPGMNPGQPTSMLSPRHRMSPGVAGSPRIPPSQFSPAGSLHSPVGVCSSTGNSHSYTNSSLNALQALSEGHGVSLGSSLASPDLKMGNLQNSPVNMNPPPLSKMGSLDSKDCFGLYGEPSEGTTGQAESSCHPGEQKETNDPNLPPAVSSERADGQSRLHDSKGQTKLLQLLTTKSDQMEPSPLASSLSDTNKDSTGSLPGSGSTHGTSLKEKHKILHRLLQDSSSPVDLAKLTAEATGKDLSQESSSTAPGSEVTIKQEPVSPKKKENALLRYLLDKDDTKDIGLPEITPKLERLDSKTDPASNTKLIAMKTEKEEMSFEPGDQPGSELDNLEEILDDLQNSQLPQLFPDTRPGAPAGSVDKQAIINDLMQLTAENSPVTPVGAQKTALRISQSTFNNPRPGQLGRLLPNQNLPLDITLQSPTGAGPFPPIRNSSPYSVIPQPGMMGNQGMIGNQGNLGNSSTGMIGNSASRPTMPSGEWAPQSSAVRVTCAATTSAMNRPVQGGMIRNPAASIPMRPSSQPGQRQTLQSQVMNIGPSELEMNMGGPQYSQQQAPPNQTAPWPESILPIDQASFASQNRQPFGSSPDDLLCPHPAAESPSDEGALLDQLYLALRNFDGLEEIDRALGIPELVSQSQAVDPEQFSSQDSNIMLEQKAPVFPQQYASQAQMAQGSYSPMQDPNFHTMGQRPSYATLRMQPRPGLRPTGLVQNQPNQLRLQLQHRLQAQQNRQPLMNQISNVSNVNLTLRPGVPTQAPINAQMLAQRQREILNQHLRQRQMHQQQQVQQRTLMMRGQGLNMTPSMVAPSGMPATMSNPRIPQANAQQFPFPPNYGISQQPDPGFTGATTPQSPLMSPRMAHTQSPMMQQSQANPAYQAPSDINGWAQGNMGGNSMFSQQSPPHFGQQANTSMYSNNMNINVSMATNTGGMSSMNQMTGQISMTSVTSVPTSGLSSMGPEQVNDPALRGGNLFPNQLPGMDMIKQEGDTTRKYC

Nuclear receptor coactivator 1 (Homo sapiens), sequence (Q15788 whole entry, looked up, the tested form may be a part): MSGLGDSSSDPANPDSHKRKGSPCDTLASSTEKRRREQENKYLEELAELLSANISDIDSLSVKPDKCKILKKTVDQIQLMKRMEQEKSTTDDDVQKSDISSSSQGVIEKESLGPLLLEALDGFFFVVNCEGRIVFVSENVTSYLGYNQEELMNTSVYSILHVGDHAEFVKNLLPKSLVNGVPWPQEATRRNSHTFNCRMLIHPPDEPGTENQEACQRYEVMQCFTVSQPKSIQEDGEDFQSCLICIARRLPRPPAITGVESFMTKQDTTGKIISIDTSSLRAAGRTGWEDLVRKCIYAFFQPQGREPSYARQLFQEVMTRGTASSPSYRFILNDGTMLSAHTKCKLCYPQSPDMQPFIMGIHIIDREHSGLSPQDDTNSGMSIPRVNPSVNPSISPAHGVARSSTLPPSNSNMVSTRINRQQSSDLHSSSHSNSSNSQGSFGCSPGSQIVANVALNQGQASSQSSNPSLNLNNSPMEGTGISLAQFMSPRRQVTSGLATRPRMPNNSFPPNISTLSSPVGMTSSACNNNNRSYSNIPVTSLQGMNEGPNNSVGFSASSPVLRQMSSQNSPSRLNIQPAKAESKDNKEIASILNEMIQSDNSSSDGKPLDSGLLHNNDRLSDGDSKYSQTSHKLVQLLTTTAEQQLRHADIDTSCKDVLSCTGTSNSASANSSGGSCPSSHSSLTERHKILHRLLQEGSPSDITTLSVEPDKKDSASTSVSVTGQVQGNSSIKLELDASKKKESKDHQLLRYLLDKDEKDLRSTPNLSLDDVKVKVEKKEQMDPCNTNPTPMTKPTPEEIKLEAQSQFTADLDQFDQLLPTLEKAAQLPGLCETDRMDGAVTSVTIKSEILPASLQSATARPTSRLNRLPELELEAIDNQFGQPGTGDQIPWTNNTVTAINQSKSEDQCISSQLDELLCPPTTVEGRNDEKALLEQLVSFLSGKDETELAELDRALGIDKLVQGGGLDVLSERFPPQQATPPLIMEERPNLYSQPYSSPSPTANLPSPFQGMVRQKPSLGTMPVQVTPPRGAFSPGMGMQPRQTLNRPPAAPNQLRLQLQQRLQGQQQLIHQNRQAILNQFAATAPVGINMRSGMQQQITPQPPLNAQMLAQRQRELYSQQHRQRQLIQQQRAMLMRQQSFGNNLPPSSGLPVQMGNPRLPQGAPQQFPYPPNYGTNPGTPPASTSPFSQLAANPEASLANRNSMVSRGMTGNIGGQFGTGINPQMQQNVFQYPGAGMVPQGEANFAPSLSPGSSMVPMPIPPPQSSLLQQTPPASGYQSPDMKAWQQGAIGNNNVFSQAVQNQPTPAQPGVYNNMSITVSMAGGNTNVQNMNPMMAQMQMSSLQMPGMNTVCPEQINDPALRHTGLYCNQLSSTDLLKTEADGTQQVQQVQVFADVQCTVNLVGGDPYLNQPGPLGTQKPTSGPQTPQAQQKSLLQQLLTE
Nuclear receptor coactivator 3 (Homo sapiens), sequence (Q9Y6Q9 whole entry, looked up, the tested form may be a part): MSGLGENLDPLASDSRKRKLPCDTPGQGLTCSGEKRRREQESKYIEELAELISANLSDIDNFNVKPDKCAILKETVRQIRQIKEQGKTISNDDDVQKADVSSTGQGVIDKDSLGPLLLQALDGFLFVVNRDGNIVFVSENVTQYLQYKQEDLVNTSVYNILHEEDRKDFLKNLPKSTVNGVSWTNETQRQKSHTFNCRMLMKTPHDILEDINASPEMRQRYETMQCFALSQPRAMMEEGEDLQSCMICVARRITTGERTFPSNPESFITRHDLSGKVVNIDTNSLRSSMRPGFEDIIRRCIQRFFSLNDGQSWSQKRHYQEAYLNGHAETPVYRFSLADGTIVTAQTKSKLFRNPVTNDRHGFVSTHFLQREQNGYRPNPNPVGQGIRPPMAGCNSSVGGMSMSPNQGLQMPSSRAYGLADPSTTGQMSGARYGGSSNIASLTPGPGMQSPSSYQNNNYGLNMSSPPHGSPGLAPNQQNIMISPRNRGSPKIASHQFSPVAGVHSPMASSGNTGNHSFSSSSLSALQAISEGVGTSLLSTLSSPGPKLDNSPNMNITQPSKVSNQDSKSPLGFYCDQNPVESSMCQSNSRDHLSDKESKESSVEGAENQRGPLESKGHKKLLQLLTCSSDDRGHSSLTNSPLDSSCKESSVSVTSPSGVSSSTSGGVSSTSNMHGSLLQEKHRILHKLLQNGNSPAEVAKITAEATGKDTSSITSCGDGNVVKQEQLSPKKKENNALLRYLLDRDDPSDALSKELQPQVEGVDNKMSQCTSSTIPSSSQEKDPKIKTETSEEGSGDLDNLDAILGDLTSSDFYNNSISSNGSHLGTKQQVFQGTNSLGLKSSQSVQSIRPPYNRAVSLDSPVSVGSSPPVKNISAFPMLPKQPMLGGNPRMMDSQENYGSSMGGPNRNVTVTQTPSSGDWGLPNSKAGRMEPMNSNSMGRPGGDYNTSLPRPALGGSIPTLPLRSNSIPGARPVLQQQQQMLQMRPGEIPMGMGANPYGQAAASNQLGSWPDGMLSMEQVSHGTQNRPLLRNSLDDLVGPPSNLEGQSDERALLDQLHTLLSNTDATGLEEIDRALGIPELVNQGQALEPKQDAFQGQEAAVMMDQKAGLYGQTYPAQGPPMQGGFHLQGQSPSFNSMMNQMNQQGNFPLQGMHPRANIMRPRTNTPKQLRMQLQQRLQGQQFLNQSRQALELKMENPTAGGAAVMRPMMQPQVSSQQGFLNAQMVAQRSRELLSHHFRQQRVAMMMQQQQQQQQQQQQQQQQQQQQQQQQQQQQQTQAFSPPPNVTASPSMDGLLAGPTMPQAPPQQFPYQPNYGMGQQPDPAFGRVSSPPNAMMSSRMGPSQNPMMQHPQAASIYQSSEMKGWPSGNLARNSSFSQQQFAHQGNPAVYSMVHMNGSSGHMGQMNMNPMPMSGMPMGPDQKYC
Steroidogenic factor 1 (Homo sapiens), sequence (Q13285 whole entry, looked up, the tested form may be a part): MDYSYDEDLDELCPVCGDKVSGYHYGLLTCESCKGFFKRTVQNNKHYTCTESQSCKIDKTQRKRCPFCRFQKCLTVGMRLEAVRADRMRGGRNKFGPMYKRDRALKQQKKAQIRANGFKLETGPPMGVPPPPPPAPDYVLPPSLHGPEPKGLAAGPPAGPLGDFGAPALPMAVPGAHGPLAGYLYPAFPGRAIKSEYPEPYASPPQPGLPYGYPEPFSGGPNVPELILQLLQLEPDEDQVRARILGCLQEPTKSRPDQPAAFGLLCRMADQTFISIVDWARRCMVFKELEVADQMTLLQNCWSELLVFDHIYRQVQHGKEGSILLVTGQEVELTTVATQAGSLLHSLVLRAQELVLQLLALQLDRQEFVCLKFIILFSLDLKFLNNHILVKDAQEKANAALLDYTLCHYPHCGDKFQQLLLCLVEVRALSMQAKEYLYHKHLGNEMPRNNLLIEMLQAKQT

SMILES | inhibition [1] | inhibition [2] | inhibition [3] | inhibition [4] | inhibition [5] | inhibition [6] | inhibition [7] | inhibition [8] | inhibition [9] | inhibition [10]
Cc1nn(-c2nc3ccccc3[nH]2)c(=O)c2ccccc12 | 72.3% (active) | 65% (active) | 47.4% (active) | 68.3% (active) | 69.2% (active) | 63.9% (active) | 78.8% (active) | 59.3% (active) | 82.9% (active) | 89.3% (active)
Cc1c(/C(O)=C2/C(=O)C(=O)N(CCN3CCOCC3)C2c2ccccn2)cnn1-c1ccccc1 (stereo not given) | 62.5% (active) | 41.7% (active) | 54.5% (active) | 26.1% (active) | 68.9% (active) | 24.3% | 75.2% (active) | 12.3% | 68.5% (active) | 83.4% (active)
O=c1cnnc(N/N=C/c2ccccn2)[nH]1 | 81.9% (active) | 68.9% (active) | 76% (active) | 54.8% (active) | 87.7% (active) | 103% (active) | 83.3% (active) | 65.3% (active) | -24.3% | 26.5%
C=C1C(=O)C2=CC1CCC(=O)C1(C)CCC(OC(C)=O)C(C)(C)C1CC2O (stereo not given) | 35.4% | 53.2% (active) | 8.46% | 51.3% (active) | 30.3% (active) | 3.03% | 33.2% | 56.1% (active) | 33.9% | 41.2%
COc1ccc(CNC(=O)c2cccc3c(-c4cccc(C(N)=O)c4)coc23)cc1OC | 30.4% | 52% (active) | 3.09% | 50.2% (active) | 62.9% (active) | 69.7% (active) | 68.7% (active) | 73.6% (active) | 34.4% | 37.8%
